Results taken from PubChem BioAssay (NCI).
The panel holds about 83,000 compounds, 20% with a hit somewhere; the sample as a whole holds those more often.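 Plates (96-well) were seeded with cells, treated with compound at one concentration, and incubated for 48 hours before percent growth was determined.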 Values without a mark were called inactive. The source made the active and inactive calls. How the source made its calls: active means growth percent below 10; inactive means the rest.

Legend:
Assay in all cases: NCI-60 one-dose screen, 48 h (100 = growth as untreated, 0 = no growth, -100 = all killed)
Conditions in all cases: 10 µM unless noted
EKVX NSCLC = test system: EKVX NSCLC
SN12C renal = test system: SN12C renal
UO-31 renal = test system: UO-31 renal
TK-10 renal = test system: TK-10 renal
ACHN renal = test system: ACHN renal
CAKI-1 renal = test system: CAKI-1 renal
A498 renal = test system: A498 renal
CCRF-CEM leukemia = test system: CCRF-CEM leukemia
MOLT-4 leukemia = test system: MOLT-4 leukemia

Row | Compound | growth (EKVX NSCLC) | growth (SN12C renal) | growth (UO-31 renal) | growth (TK-10 renal) | growth (ACHN renal) | growth (CAKI-1 renal) | growth (A498 renal) | growth (CCRF-CEM leukemia) | growth (MOLT-4 leukemia)
1 | COC(=O)[C@]1(CCSC)N[C@H](c2cn(-c3ccccc3)nc2C)[C@@H]2C(=O)N(c3ccccc3)C(=O)[C@@H]21 | 107% | 103% | 90.9% | 118% | 113% | 101% | 93% |  | 
2 | CCOC(=O)C(Cc1ccccc1)(C(=O)OCC)C(Br)C(=O)c1ccccc1 (stereo not drawn) | 88.8% | 88.7% | 37.6% | 69.2% | 44.3% | 52% | 82.4% |  | 
3 | CN1COc2ccc3ccccc3c2C1 | 96.1% | 87.5% | 32.3% | 105% | 89% | 90.9% | 102% |  | 
4 | O=C1Cc2cc(CCN3CCN(CCOCCO)CC3)c(Cl)cc2N1Cc1ccc(-c2ccccc2-c2nn[nH]n2)cc1 | 47.4% | 86.1% | 79.5% | 111% | 84.1% | 61% | 59.9% |  | 
5 | O=C1CN(CO)C(=O)CN1CO | 114% | 99.3% | 87.7% | 124% | 97.6% | 94.8% | 94% | 92.8% | 105%
6 | Cn1cc(-c2nc(-c3c[nH]c4ncc(F)cc34)cs2)c2cccnc21 | 84.3% | 101% | 100% | 124% | 93.7% | 92.5% | 109% | 102% | 101%
7 | Cn1cc(-c2nc(-c3c[nH]c4ncccc34)cs2)c2cccnc21 | 50.5% | 84.4% | 52.9% | 31% | 41.4% | 28.3% | 50.1% | 65.3% | 69.3%
8 | CN(CCOc1ccc(CC2SC(=O)NC2=O)cc1)c1ccccn1 (stereo not drawn) | 101% | 88.2% | 72.1% | 103% | 84.9% | 96.3% | 110% | 108% | 119%
9 | O=C(OC[C@H]1O[C@H](OC(=O)c2cc(O)c(O)c(OC(=O)c3cc(O)c(O)c(O)c3)c2)[C@H](OC(=O)c2cc(O)c(O)c(OC(=O)c3cc(O)c(O)c(O)c3)c2)[C@@H](OC(=O)c2cc(O)c(O)c(OC(=O)c3cc(O)c(O)c(O)c3)c2)[C@@H]1OC(=O)c1cc(O)c(O)c(OC(=O)c2cc(O)c(O)c(O)c2)c1)c1cc(O)c(O)c(OC(=O)c2cc(O)c(O)c(O)c2)c1 | 37.4% | 31.6% | 22.1% | 43.4% | 24.6% | 19.6% | 35.6% | 24% | 26.3%
10 | CCCCCCCCCCC[C@@H](C[C@H]1OC(=O)[C@H]1CCCCCC)OC(=O)[C@@H](CC(C)C)NC=O | 95.6% | 43.9% | 19% | 94.7% | 62.7% | 54.7% | 84.5% | 27.6% | 13.1%
11 | CO[C@H]1CC(O[C@@H]2/C(C)=C/C[C@@H]3C[C@@H](C[C@]4(CC[C@H](C)[C@@H](C5CCCCC5)O4)O3)OC(=O)[C@@H]3C=C(C)/C(=N/O)[C@H]4OC/C(=C\C=C\[C@@H]2C)[C@]43O)O[C@@H](C)C1O (stereo partly drawn) | -85.9% (active) | -82.4% (active) | -90.5% (active) | -90.4% (active) | -94.4% (active) | -73.8% (active) | -96.2% (active) | -47.9% (active) | -36.7% (active)
12 | CC1=NN(c2ccccc2Cl)C(=O)/C1=C\c1cn(S(=O)(=O)c2ccc(C)cc2)c2ccccc12 | 98% | 97.5% | 78.2% | 167% | 97.5% | 87.8% | 117% | 135% | 173%
13 | NC(N)=NN=c1c(=O)c2ccccc2c1=O | 118% | 16.3% | 64.8% | 110% | 78% | 104% | 78.1% | -27.9% (active) | -33.1% (active)
14 | CCCCc1nc(Cl)c(CO)n1Cc1ccc(-c2ccccc2-c2nn[nH]n2)cc1 | 88.1% | 99.3% | 82.2% | 108% | 107% | 90.5% | 119% | 113% | 100%
